Screening data deposited in PubChem BioAssay by several laboratories.
Rows were chosen to be rich in hits. Some 3.3% of all compounds tested hit in one or more screens of this group.
14-3-3 Bad PPI: inhibitors of 14-3-3 zeta/Bad binding, primary screen, biochemical, TR-FRET, bovine 14-3-3 zeta | hit rate 0.71% among 220,000 | TR-FRET 14-3-3zeta/Dy647-pBad peptide displacement, 1 h | 14-3-3 protein zeta/delta (Bos taurus), P63103 | inhibition, % at 21.7 µM;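 active means inhibition above about 70%, limit read from the data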
Target sequence (P63103 whole entry, looked up): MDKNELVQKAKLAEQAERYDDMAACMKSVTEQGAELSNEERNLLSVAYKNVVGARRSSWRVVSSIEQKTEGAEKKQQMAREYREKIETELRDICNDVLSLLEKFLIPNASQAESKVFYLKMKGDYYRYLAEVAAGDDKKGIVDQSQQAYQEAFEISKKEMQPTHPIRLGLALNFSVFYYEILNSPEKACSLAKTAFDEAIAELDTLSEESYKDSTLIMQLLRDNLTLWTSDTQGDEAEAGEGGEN
p47phox inh: p47phox/p22phox peptide binding inhibitors, primary screen, biochemical, uHTS, NADPH oxidase regulatory subunit; AID 1274, 2008; inhibition, % at 24.7 µM; hit rate 0.53% among 220,000; fluorescence polarization, 2 h
Target sequence (P14598 whole entry, looked up): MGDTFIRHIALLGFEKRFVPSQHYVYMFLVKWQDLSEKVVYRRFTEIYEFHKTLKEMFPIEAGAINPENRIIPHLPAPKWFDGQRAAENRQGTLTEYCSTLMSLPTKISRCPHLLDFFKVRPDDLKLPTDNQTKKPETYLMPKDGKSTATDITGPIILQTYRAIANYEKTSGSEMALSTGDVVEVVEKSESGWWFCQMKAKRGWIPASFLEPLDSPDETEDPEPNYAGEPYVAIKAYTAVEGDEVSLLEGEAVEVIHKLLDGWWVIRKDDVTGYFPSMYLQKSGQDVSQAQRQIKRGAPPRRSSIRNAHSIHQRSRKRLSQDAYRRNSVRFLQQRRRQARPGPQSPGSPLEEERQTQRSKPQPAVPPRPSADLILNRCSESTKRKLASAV
Mcl1 Bid PPI: Mcl-1/Bid binding inhibitors, primary screen, biochemical, TR-FRET, 1536-well. TR-FRET Mcl-1/Bid-Dy647 peptide binding. AID 1021, 2008. hit rate 0.97% among 220,000. inhibition, % at 21.7 µM;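 active means compounds that cut the binding signal by more than half at the single screening dose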;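 further: His-tagged Mcl-1 with europium anti-His antibody binding Bid BH3 peptide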
Mcl-1 Bim block: inhibitors of Bim peptide binding to Mcl-1, primary screen, biochemical, bead-based flow cytometry, multiplex. Induced myeloid leukemia cell differentiation protein Mcl-1 (Homo sapiens), Q07820. Bim peptide-Mcl-1 binding. inhibition, % at 10 µM. hit rate 0.1% among 190,000. AID 1009, 2008; in the data active means inhibition above about 40%
Mcl1-Noxa inh: Mcl-1/Noxa binding inhibitors, primary screen, biochemical, TR-FRET, 1536-well | Induced myeloid leukemia cell differentiation protein Mcl-1 (Homo sapiens), Q07820 | TR-FRET Mcl-1/Noxa peptide binding, 2 h | inhibition, % at 21.7 µM | hit rate 1.5% among 220,000 | AID 1022, 2008;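 active means compounds that cut the protein-peptide binding signal by more than 50% relative to plate controls in a single-dose test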;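 further: His-tagged Mcl-1 with rhodamine Noxa BH3 peptide and terbium anti-His antibody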
eIF4E-4G inh: eIF4E–eIF4G protein interaction inhibitors, primary screen, biochemical, uHTS, TR-FRET, eIF4GI fragment; Eukaryotic translation initiation factor 4E (Mus musculus) + Eukaryotic translation …; inhibition, % at 21.7 µM; hit rate 0.37% among 220,000; TR-FRET eIF4E-eIF4GI(517-606) binding, 2 h
Hits are given with their value; [ ] = remark or other dose.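 How the source made its calls, unless noted: active means inhibition above about 30% (limit read from the data); inactive means the rest.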

How did Oc1c(Br)cc(C=Nc2ccc3nc(-c4ccccc4)[nH]c3c2)c(O)c1Br do in these assays?
14-3-3 Bad PPI: inactive; p47phox inh: inactive; Mcl1 Bid PPI: inactive; Mcl-1 Bim block: inactive; Mcl1-Noxa inh: 94.1; eIF4E-4G inh: inactive

How did Cc1cc(/C=N/Nc2ccc([N+](=O)[O-])cn2)c(C)n1-c1ccccc1 do in these assays?
14-3-3 Bad PPI: inactive; p47phox inh: inactive; Mcl1 Bid PPI: inactive; Mcl-1 Bim block: inactive; Mcl1-Noxa inh: inactive; eIF4E-4G inh: inactive

How did Cc1cccc2c(=O)cc(C)n(CC(N)=O)c12 do in these assays?
14-3-3 Bad PPI: inactive; p47phox inh: inactive; Mcl1 Bid PPI: inactive; Mcl1-Noxa inh: inactive; eIF4E-4G inh: inactive

What do the screens show for `C#CCOCCOCCOCCNc1nc(N2CCN(C(=O)[C@H](CCCCN)n3cc(C(N)COC(=O)C(F)(F)F)nn3)CC2)nc(N2CCN(C(=O)[C@H](CCCCN)n3cc(C(N)CC(C)C)nn3)CC2)n1` (some centres undefined)?
14-3-3 Bad PPI: inactive; p47phox inh: 34; Mcl1 Bid PPI: inactive; Mcl1-Noxa inh: inactive; eIF4E-4G inh: inactive

What do the screens show for `CN(C)c1ccc(CNCCC2(O)CCOC(C)(C)C2)cc1` (centres undefined)?
14-3-3 Bad PPI: 75; p47phox inh: inactive; Mcl1 Bid PPI: inactive; Mcl-1 Bim block: inactive; Mcl1-Noxa inh: inactive; eIF4E-4G inh: inactive

How did CCOC(=O)C1CCN(C(=O)Nc2ccc3nc(-c4ccco4)c(-c4ccco4)nc3c2)CC1 do in these assays?
14-3-3 Bad PPI: inactive; p47phox inh: inactive; Mcl1 Bid PPI: inactive; Mcl-1 Bim block: inactive; Mcl1-Noxa inh: 96.9; eIF4E-4G inh: 43.9[fluorescence artefact?]

What do the screens show for `CC1CCCN(C(=O)c2cccc(S(=O)(=O)Nc3cc(C(F)(F)F)ccc3Cl)c2)C1` (centres undefined)?
14-3-3 Bad PPI: 89.9; p47phox inh: inactive; Mcl1 Bid PPI: inactive; Mcl-1 Bim block: inactive; Mcl1-Noxa inh: inactive; eIF4E-4G inh: inactive

Results for N#CC1=C(O)C(c2ccccc2)n2c1nc(=O)c1ccccc12 (centres undefined) ?
14-3-3 Bad PPI: 90; p47phox inh: inactive; Mcl1 Bid PPI: inactive; Mcl-1 Bim block: inactive; Mcl1-Noxa inh: inactive; eIF4E-4G inh: inactive

What do the screens show for `CC(C)[C@H](NC(=O)c1ccc(F)cc1)C(=O)NC1=NCCS1`?
14-3-3 Bad PPI: inactive; p47phox inh: inactive; Mcl1 Bid PPI: inactive; Mcl-1 Bim block: inactive; Mcl1-Noxa inh: inactive; eIF4E-4G inh: inactive

Results for NC(=O)c1cccn1-c1ncc(C(F)(F)F)cc1Cl ?
14-3-3 Bad PPI: inactive; p47phox inh: inactive; Mcl1 Bid PPI: 83.3; Mcl-1 Bim block: inactive; Mcl1-Noxa inh: inactive; eIF4E-4G inh: inactive

What do the screens show for `O=C(CSc1ccsc1[N+](=O)[O-])N1CCN(c2ccccc2)CC1`?
14-3-3 Bad PPI: inactive; p47phox inh: inactive; Mcl1 Bid PPI: inactive; Mcl-1 Bim block: inactive; Mcl1-Noxa inh: 65; eIF4E-4G inh: inactive

How did O=c1[nH]c(=O)n(CCc2ccc(F)cc2)c(O)c1C=NCc1ccc2c(c1)OCO2 do in these assays?
14-3-3 Bad PPI: inactive; p47phox inh: inactive; Mcl1 Bid PPI: 53; Mcl-1 Bim block: inactive; Mcl1-Noxa inh: inactive; eIF4E-4G inh: inactive

What do the screens show for `COC(=O)CSc1nc(N)nc(C)c1Cl`?
14-3-3 Bad PPI: inactive; p47phox inh: inactive; Mcl1 Bid PPI: inactive; Mcl-1 Bim block: inactive; Mcl1-Noxa inh: inactive; eIF4E-4G inh: inactive

What do the screens show for `O=C(c1cccc(F)c1)N1CCCC(C(=O)N2CCN(c3ccccc3)CC2)C1` (centres undefined)?
14-3-3 Bad PPI: inactive; p47phox inh: inactive; Mcl1 Bid PPI: inactive; Mcl1-Noxa inh: inactive; eIF4E-4G inh: inactive

What do the screens show for `CC(C)C(NC(=O)CSCc1ccc([N+](=O)[O-])cc1)C(C)C`?
14-3-3 Bad PPI: inactive; p47phox inh: inactive; Mcl1 Bid PPI: inactive; Mcl-1 Bim block: inactive; Mcl1-Noxa inh: inactive; eIF4E-4G inh: inactive

How did Cc1ccc2occ(CN3CCN(c4ccccc4)CC3)c(=O)c2c1 do in these assays?
14-3-3 Bad PPI: inactive; p47phox inh: inactive; Mcl1 Bid PPI: inactive; Mcl-1 Bim block: inactive; Mcl1-Noxa inh: inactive; eIF4E-4G inh: inactive

What do the screens show for `CC(=O)N(/N=C/c1cccc(C)c1)c1nc(-c2ccc(Br)cc2)cs1`?
14-3-3 Bad PPI: inactive; p47phox inh: inactive; Mcl1 Bid PPI: 99; Mcl-1 Bim block: inactive; Mcl1-Noxa inh: inactive; eIF4E-4G inh: inactive

Results for Cc1[nH]c2ccccc2c1/C=N/Nc1ccc([N+](=O)[O-])cc1S(=O)(=O)Nc1ccc(Cl)cc1 ?
14-3-3 Bad PPI: inactive; p47phox inh: inactive; Mcl1 Bid PPI: inactive; Mcl-1 Bim block: inactive; Mcl1-Noxa inh: 51.1; eIF4E-4G inh: inactive

What do the screens show for `Oc1c(CN2CCN(c3ccccc3)CC2)cc(Br)c2cccnc12`?
14-3-3 Bad PPI: inactive; p47phox inh: inactive; Mcl1 Bid PPI: inactive; Mcl1-Noxa inh: inactive; eIF4E-4G inh: inactive

How did Cc1cccc(-n2c(N)c(C(=O)NCCN3CCOCC3)c3nc4ccccc4nc32)c1 do in these assays?
14-3-3 Bad PPI: 71; p47phox inh: inactive; Mcl1 Bid PPI: inactive; Mcl-1 Bim block: inactive; Mcl1-Noxa inh: inactive; eIF4E-4G inh: inactive

How did O=C(CN1CCN(c2cccc(C(F)(F)F)c2)CC1)Nc1cccc(C(F)(F)F)c1 do in these assays?
14-3-3 Bad PPI: 74; p47phox inh: inactive; Mcl1 Bid PPI: inactive; Mcl-1 Bim block: inactive; Mcl1-Noxa inh: inactive; eIF4E-4G inh: inactive

How did CN(C)c1nc(Nc2ccccc2)nc(Oc2ccc(=O)[nH]n2)n1 do in these assays?
14-3-3 Bad PPI: inactive; p47phox inh: inactive; Mcl1 Bid PPI: inactive; Mcl-1 Bim block: inactive; Mcl1-Noxa inh: inactive; eIF4E-4G inh: inactive

How did COc1cc(/C=N/N=C2/NC(=O)C(CC(=O)O)S2)ccc1OCc1ccc(Cl)cc1 (centres undefined) do in these assays?
14-3-3 Bad PPI: inactive; p47phox inh: inactive; Mcl1 Bid PPI: inactive; Mcl-1 Bim block: inactive; Mcl1-Noxa inh: inactive; eIF4E-4G inh: inactive

Results for CCCC1(CCC)NC(=O)N(CC(=O)c2cc(C)n(-c3ccc4c(c3)OCO4)c2C)C1=O ?
14-3-3 Bad PPI: inactive; p47phox inh: inactive; Mcl1 Bid PPI: 51; Mcl-1 Bim block: inactive; Mcl1-Noxa inh: inactive; eIF4E-4G inh: inactive

How did COc1ccc(Oc2nnc(-c3ccc(C)cc3)c3ccccc23)cc1 do in these assays?
14-3-3 Bad PPI: 88.6; p47phox inh: inactive; Mcl1 Bid PPI: inactive; Mcl-1 Bim block: inactive; Mcl1-Noxa inh: inactive; eIF4E-4G inh: inactive

What do the screens show for `NC(=O)c1ccc(NC(=O)Cc2csc(-c3ccccc3)n2)cc1`?
14-3-3 Bad PPI: inactive; p47phox inh: inactive; Mcl1 Bid PPI: inactive; Mcl-1 Bim block: inactive; Mcl1-Noxa inh: inactive; eIF4E-4G inh: inactive

Results for CCCCCCN1C=C/C(=C\C=C(C#N)C#N)c2ccccc21 ?
14-3-3 Bad PPI: inactive; p47phox inh: 128; Mcl1 Bid PPI: inactive; Mcl-1 Bim block: inactive; Mcl1-Noxa inh: inactive; eIF4E-4G inh: inactive
